PubChem BioAssay (NCI)
About 79,000 compounds went through this panel and 15% of them were active in at least one assay; those are over-represented in the sample as a whole. Active and inactive are the calls of the source. Rule as the data show it: active = growth inhibition above about 70%; inactive = the rest.

Tests used:
[1] = NCI Yeast Anticancer Drug Screen. Data for the rad50 strain (AID 155);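 also: 0% = growth of vehicle-only cultures of the same strain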; details: S. cerevisiae rad50 strain growth inhibition, stronger effect = higher value
How it was run: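 Cells are treated with compound, grown, and their growth is then scored against vehicle-only cultures of the same repair-deficient yeast strain.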

[2] = NCI Yeast Anticancer Drug Screen. Data for the mec2-1 strain (AID 157); details: S. cerevisiae mec2-1 strain, stronger effect = higher value
How it was run: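 Each compound was tested on mec2-1 yeast, a strain altered in DNA damage repair or cell cycle control. Growth inhibition is reported relative to vehicle.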

[3] = NCI Yeast Anticancer Drug Screen. Data for the sgs1 mgt1 strain (AID 161);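 also: 0% = growth of cultures given vehicle only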; details: S. cerevisiae sgs1 mgt1 strain, stronger effect = higher value
How it was run: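 Genetically altered yeast, compound exposure, growth inhibition relative to vehicle.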

[4] = NCI Yeast Anticancer Drug Screen. Data for the cln2 rad14 strain (AID 165);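 also: 0% = growth equal to vehicle treated cultures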; details: S. cerevisiae cln2 rad14 strain, stronger effect = higher value
How it was run: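 Test compounds were added to cln2 rad14 yeast cultures; inhibition of growth was then determined by comparison with vehicle treatment.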

[5] = NCI Yeast Anticancer Drug Screen. Data for the bub3 strain (AID 167); details: S. cerevisiae bub3 mutant strain, stronger effect = higher value
How it was run: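 Part of a panel of yeast mutants defective in DNA damage repair or cell cycle regulation. Each strain is grown with compound, and inhibition is calculated relative to solvent-treated cultures.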

[6] = NCI Yeast Anticancer Drug Screen. Data for the mlh1 rad18 strain (AID 175); details: S. cerevisiae mlh1 rad18 strain growth inhibition, stronger effect = higher value
How it was run: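 Inhibition values reflect reduced growth of mutant yeast versus vehicle-treated controls following compound exposure; the mutations affect DNA damage repair.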

[7] = at 5.0 µM (retest, dose inferred, filed as 0.5)
[8] = at 50.0 µM (retest, dose inferred, filed as 5.0)

Measured: growth inhibition

COc1cccc(CCCNC(=O)Cc2ccccc2CO)c1
inactive: [1]; [7] 12% | [1]; [8] 14% | [1]; at 50.0 µM 34.2% | [2]; [7] 9% | [2]; [8] 5% | [2]; at 50.0 µM -55.1% | [3]; [7] 9% | [3]; [8] 12% | [3]; at 50.0 µM -13.8% | [4]; [7] 1% | [4]; [8] 5% | [4]; at 50.0 µM 7.7% | [5]; [7] 11% | [5]; [8] 14% | [5]; at 50.0 µM -12.2% | [6]; [7] 13% | [6]; [8] 10% | [6]; at 50.0 µM -46.8%

c1ccc2c(O[Si](Oc3cccc4ccccc34)(Oc3cccc4ccccc34)Oc3cccc4ccccc34)cccc2c1
active: [1]; [8] 87% | [1]; at 50.0 µM 96% | [2]; [8] 87% | [2]; at 50.0 µM 97.7% | [3]; [8] 89% | [3]; at 50.0 µM 97.8% | [4]; [8] 71% | [4]; at 50.0 µM 89.6% | [5]; [8] 93% | [5]; at 50.0 µM 96.8% | [6]; [8] 86% | [6]; at 50.0 µM 95.8%
inactive: [1]; [7] 7% | [2]; [7] 0% | [3]; [7] 3% | [4]; [7] -5% | [5]; [7] 3% | [6]; [7] 2%

CCCCC#C[I+]c1ccccc1
active: [1]; at 50.0 µM 90.5% | [2]; at 50.0 µM 93% | [3]; at 50.0 µM 93.2% | [4]; at 50.0 µM 91.2% | [5]; at 50.0 µM 87.5% | [6]; at 50.0 µM 89.3%
inactive: [1]; [7] 66% | [1]; [8] 66% | [2]; [7] 46% | [2]; [8] 46% | [3]; [7] 54% | [3]; [8] 54% | [4]; [7] 58% | [4]; [8] 58% | [5]; [7] 32% | [5]; [8] 32% | [6]; [7] 65% | [6]; [8] 65%

O=C(O)C1CC[N-]CC1.O=C(O)C1CC[N-]CC1.[Cl][Pt+2]([Cl])([Cl])[Cl]
active: [1]; [8] 90% | [1]; at 50.0 µM 97.6% | [2]; [8] 94% | [2]; at 50.0 µM 85.2% | [3]; [8] 94% | [3]; at 50.0 µM 94.1% | [4]; [8] 97% | [4]; at 50.0 µM 81.7% | [5]; [8] 93% | [5]; at 50.0 µM 90.2% | [6]; [8] 94% | [6]; at 50.0 µM 88.8%
inactive: [1]; [7] 30% | [2]; [7] 2% | [3]; [7] 38% | [4]; [7] 0% | [5]; [7] 17% | [6]; [7] 25%

CC(C)(COC(=O)Nc1cccc(Cl)c1)[N+](=O)[O-]
active: [1]; at 50.0 µM 88.3% | [6]; at 50.0 µM 82.6%
inactive: [1]; [7] 2% | [1]; [8] 15% | [2]; [7] -3% | [2]; [8] 6% | [2]; at 50.0 µM 5.6% | [3]; [7] -1% | [3]; [8] 3% | [3]; at 50.0 µM 53.3% | [4]; [7] -41% | [4]; [8] -3% | [4]; at 50.0 µM -33.5% | [5]; [7] -1% | [5]; [8] 3% | [5]; at 50.0 µM 65.7% | [6]; [7] -1% | [6]; [8] 6%

CC(=O)CC(C)=O.CCN(CC)CC[C-]=O.[Pd+2]
active: [2]; at 50.0 µM 70.8% | [3]; at 50.0 µM 73.5% | [5]; at 50.0 µM 76.5% | [6]; at 50.0 µM 74.9%
inactive: [1]; [7] 1% | [1]; [8] 54% | [1]; at 50.0 µM 66.9% | [2]; [7] 8% | [2]; [8] 33% | [3]; [7] -5% | [3]; [8] 22% | [4]; [7] 21% | [4]; [8] 32% | [4]; at 50.0 µM 9.6% | [5]; [7] -1% | [5]; [8] 33% | [6]; [7] 0% | [6]; [8] 54%

O=[N+]([O-])c1ccc(/C=N/O)o1
active: [1]; [8] 98% | [1]; at 50.0 µM 98.2% | [2]; [8] 99% | [2]; at 50.0 µM 99.5% | [3]; [8] 99% | [3]; at 50.0 µM 99.2% | [4]; [8] 98% | [4]; at 50.0 µM 89% | [5]; [8] 99% | [5]; at 50.0 µM 99.6% | [6]; [8] 99% | [6]; at 50.0 µM 99%
inactive: [1]; [7] 20% | [2]; [7] 6% | [3]; [7] 5% | [4]; [7] 49% | [5]; [7] 13% | [6]; [7] 44%

Nc1cc(Cl)ccc1S
inactive: [1]; [8] 48% | [3]; [8] 47% | [4]; [7] 25% | [4]; [8] 53% | [5]; [7] 31%
active: [1]; [7] 79% | [1]; at 50.0 µM 99.5% | [2]; [7] 99% | [2]; [8] 89% | [2]; at 50.0 µM 99.5% | [3]; [7] 83% | [3]; at 50.0 µM 99.5% | [4]; at 50.0 µM 99% | [5]; [8] 91% | [5]; at 50.0 µM 99.3% | [6]; [7] 83% | [6]; [8] 75% | [6]; at 50.0 µM 99.5%

O=C1C=CC(=O)N1C12CC3CC(CC(C3)C1)C2
inactive: [1]; [7] 41% | [2]; [7] 62% | [4]; [7] 13%
active: [1]; [8] 99% | [1]; at 50.0 µM 90.8% | [2]; [8] 99% | [2]; at 50.0 µM 93.4% | [3]; [7] 73% | [3]; [8] 99% | [3]; at 50.0 µM 90.9% | [4]; [8] 99% | [4]; at 50.0 µM 91.5% | [5]; [7] 72% | [5]; [8] 99% | [5]; at 50.0 µM 91.8% | [6]; [7] 76% | [6]; [8] 99% | [6]; at 50.0 µM 90.7%
